This is a sample that favours compounds with a hit; in the whole collection about 1.7% have one here.
PTHR1 ag: agonists of human PTHR1 parathyroid hormone receptor. hit rate 0.075% among 410,000. Potency, µM (highest dose often 115 µM), most hits filed as activators. HEK293 GP2 PTHR1 cells, GloSensor cAMP luminescence, 1 h. Q03431. AID 743266; further: nearly all actives have a fitted effect of over 55% in size
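HEK-293-derived GP2 cells expressing PTHR1 and a GloSensor cAMP reporter, 3,000/well, plated overnight, given luciferin plus IBMX (each 0.5 mM as added) for 1 h at 37 °C, then compound for 1 h at 37 °C. Luminescence was read after 15 min at room temperature.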
GLP1R ag: activates the human GLP-1 receptor; P43220; HEK293 GLP-1R CRE-luciferase, luminescence, 4-6 h; cells express a hypersensitive GLP-1R form; Potency, µM (series often up to 45.6 µM), usual class: activators; hit rate 0.007% among 380,000; AID 624172
Target sequence (P43220 whole entry, looked up): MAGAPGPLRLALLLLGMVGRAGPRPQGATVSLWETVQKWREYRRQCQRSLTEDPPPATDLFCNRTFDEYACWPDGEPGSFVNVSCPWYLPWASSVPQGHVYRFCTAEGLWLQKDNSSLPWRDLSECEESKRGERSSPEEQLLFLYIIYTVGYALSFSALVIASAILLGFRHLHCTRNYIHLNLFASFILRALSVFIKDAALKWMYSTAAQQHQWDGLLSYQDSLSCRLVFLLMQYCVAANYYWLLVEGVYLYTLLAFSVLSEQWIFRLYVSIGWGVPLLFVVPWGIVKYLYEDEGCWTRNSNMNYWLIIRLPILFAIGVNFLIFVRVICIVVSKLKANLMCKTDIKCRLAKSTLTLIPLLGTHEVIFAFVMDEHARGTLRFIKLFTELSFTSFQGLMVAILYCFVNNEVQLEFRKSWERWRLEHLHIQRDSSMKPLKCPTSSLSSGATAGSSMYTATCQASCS
GLP1R inv ag: acts as inverse agonist at human GLP-1 receptor. P43220. HEK293 GLP-1R CRE-luciferase, luminescence, 24 h; GLP-1R form is constitutively active. Potency, µM (series often up to 38.3 µM), usual class: inhibitors. hit rate 1.6% among 410,000. AID 624417; further: nearly all actives have a fitted effect of over 55% in size
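Cells are plated, allowed 12 hours at 37 deg C, then treated with compounds for 24 hr before luciferase detection reagent is added and luminescence is read after 12 min at room temperature. The HEK293 line carries constitutively active GLP-1R with a cAMP-responsive reporter.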
HEK293 tox: cytotoxicity counter-screen for GLP-1 receptor inverse agonists; Potency, µM (doses to about 38.3 µM), usual class: inhibitors; HEK293 cAMP-luciferase reporter cells, luminescence, 24 h; AID 624418; hit rate 0.13% among 410,000;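 further: loss of luciferase light is scored as toxicity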
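Seeding density was 200 cells/uL; after overnight-length (12 h) culture, 23 nL compounds went on for 24 h at 37 °C. Readout used a luciferase detection reagent, luminescence taken after 12 min at room temperature.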
Numbers stand for hits; – = inactive; ? = inconclusive; · = not tested or not shown. The call rests on the fitted dose curve; in most records, active means well fitted curve in the direction sought with a large enough effect; inconclusive means small, poorly fitted or top-dose-only effect, or another doubt; inactive means no such curve, though single readings can be large; an effect the other way counts as inactive or inconclusive.

SMILES	PTHR1 ag	GLP1R ag	GLP1R inv ag	HEK293 tox
Cc1ccccc1Cn1cc(NC(=O)c2noc3c2CC(C(C)(C)C)CC3)cn1 (configuration not stated)	–	–	–	–
CSCCC(NS(=O)(=O)c1ccccc1)C(=O)Nc1nccs1 (configuration not stated)	–	–	?	–
O=C(Nc1nc2c(s1)CCCC2)c1ccc(S(=O)(=O)N2CCCc3ccccc32)cc1	–	–	4µM	–
O=S(=O)(c1cccc(Cl)c1Cl)N1CCN(C(=S)NCCCN2CCOCC2)CC1	–	–	7.1µM	–
Oc1c(N=NC(=S)Nc2ccccc2F)c2ccccc2n1Cc1ccccc1Cl	–	–	–	–
CC(C)(C)c1csc(NC(=O)c2ccc(Cl)s2)n1	–	–	2.8µM	–
Cc1ccccc1OCC(O)CN1CCCCC1 (configuration not stated)	–	–	–	?
CO[C@H]1/C=C/O[C@@]2(C)Oc3c(C)c(O)c4c(O)c(c(/C=N\N5CCN(C6CCCC6)CC5)c(O)c4c3C2=O)NC(=O)/C(C)=C\C=C\[C@H](C)[C@H](O)[C@@H](C)[C@@H](O)[C@@H](C)[C@H](OC(C)=O)[C@@H]1C	·	–	·	·
CCC(=O)Nc1ccc(-c2ccc(N3CCC(C)CC3)nn2)cc1	–	–	7.94µM	–
CC(C)CC(=O)N1CCN(Cc2ccc(C(F)(F)F)cc2)CC1	–	–	–	–
CCOc1ccc(NC(=O)c2ccc3c(=O)n4nc(Nc5ccccc5C)sc4nc3c2)cc1	–	–	–	–
CC/C=C(/C(=O)N[C@@H]1C(=O)N2C(C(=O)OCOC(=O)C(C)(C)C)=C(COC(N)=O)CS[C@H]12)c1csc(N)n1	·	–	·	·
CCCN1CCC(N(CCc2ccccc2)Cc2ccccc2)CC1	–	–	?	–
CC(C)c1ccccc1NC(=O)Nc1nc(C(N)Cc2ccc(C(F)(F)F)cc2)cs1 (configuration not stated)	–	–	13µM	?
COc1cccc(C(=O)NC2CC3CCCC(C2)N3CC(=O)Nc2ccccc2C(F)(F)F)c1 (configuration not stated)	–	–	2.2µM	–
CC[C@]1(O)C[C@H]2CN(CCc3c([nH]c4ccccc34)[C@@](C(=O)OC)(c3cc4c(cc3OC)N(C=O)[C@H]3[C@@](O)(C(=O)OC)[C@H](OC(C)=O)[C@]5(CC)C=CCN6CC[C@]43[C@@H]65)C2)C1	·	–	·	·
O=S(=O)(c1ccc(OCC2CO2)cc1)c1ccc(OCC2CO2)cc1 (configuration not stated)	–	–	10µM	?
COc1cccc(OCC(O)CN2CCN(c3ccc(Cl)cc3)CC2)c1 (configuration not stated)	–	–	10µM	–
Cc1ccc(O)c(N=NC2=C(O)CC(C)(C)CC2=O)c1	–	–	?	13µM
CCOC(=O)[C@]12CCCC=C1N(Cc1cccc3ccccc13)C(=O)[C@H](CC(=O)NCC1CCCCC1)C2	–	–	–	–
CSc1cccc(NC(=S)NCCCN2CCN(c3ccc(F)cc3)CC2)c1	–	–	–	–
CC(C)(C)OC(=O)N(Cc1ccccc1)Cc1ccccc1OCc1ccc(NC(=O)C2CCC2)cc1	–	–	2.8µM	–
O=C(c1ccco1)N(Cc1ccc(Cl)cc1)Cc1ccco1	–	–	?	–
O=C(Nc1ccc(Nc2ccncc2)cc1)c1ccc([N+](=O)[O-])cc1	–	–	10µM	?
COc1cccc(NC(=O)NCCc2ccc(Cl)cc2)c1	–	–	10µM	–
SMILES	PTHR1 ag	GLP1R ag	GLP1R inv ag	HEK293 tox
CC(=O)c1cn(CC(=O)NCc2ccc3c(c2)OCO3)c2ccccc12	–	–	–	–
COc1ccc(C(=O)c2oc3ccccc3c2NC(=O)c2nc(SC)ncc2Cl)cc1Cl	–	·	–	–
COc1ccccc1N(Cc1ccccc1)S(=O)(=O)c1cccc(C(=O)Nc2ncccc2C)c1	–	–	?	–
c1ccc2cc(CSCc3nc4ccccc4[nH]3)ccc2c1	–	–	10µM	?
COc1ccc(N2CCN(Cc3nc4cc(Cl)ccc4c(=O)[nH]3)CC2)cc1	–	–	–	–
CCOC(=O)C1CCCN(C(=O)c2[nH]c3ccccc3c2Sc2ccc(Cl)cc2)C1 (configuration not stated)	–	·	11µM	?
Cc1ccn2c(NC(=O)c3cccs3)c(-c3ccccc3)nc2c1	–	–	–	–
O=C(Cc1cccc2ccccc12)N/N=C/c1ccc(Sc2nc3ccccc3s2)o1	–	–	?	–
CN1C[C@@H]2C(c3ccc(C(F)(F)F)cc3)C3(c4ccc(C#N)cc4)CC2(C3)[C@H]1c1ccccc1 (some centres not stated)	–	–	10µM	–
COc1ccc(S(=O)(=O)N(CC(=O)NC2CC2)Cc2ccccc2)cc1	–	–	–	–
OCCNc1nc(Nc2ccccc2)nc(Nc2ccccc2)n1	–	–	?	–
COC(=O)C1=CN(c2ccc(F)cc2)C=C(C(=O)OC)C1c1cccc([N+](=O)[O-])c1	–	–	5.62µM	–
COc1ccc(N2CCN(Cc3nc(Cc4cccc(F)c4)no3)C(C)C2)cc1 (configuration not stated)	–	–	5.62µM	–
O=C(c1cccc(Cl)c1)N(Cc1ccco1)Cc1ccccc1Cl	–	·	10µM	–
CCOC(=O)C(NC(=O)c1ccccc1Cl)(Nc1ccc(C)c(C)c1)C(F)(F)F (configuration not stated)	–	–	–	–
COc1ccc(NC(=O)NCCCCc2ccccc2)cc1	–	–	6.3µM	–
O=C(Nc1nc(-c2ccc(F)c(F)c2)cs1)c1cc([N+](=O)[O-])ccc1N1CCOCC1	–	–	–	–
Cc1ccc(-c2nnc(CSc3nnc(COc4cccc5ccccc45)n3-c3ccccc3)o2)cc1	–	–	11µM	–
CSc1ccc(-c2nc3cccc(C)n3c2Nc2ccc3c(c2)OCO3)cc1	–	·	10µM	–
O=C(CSc1nc2ccccc2s1)N1c2ccccc2Sc2ccccc21	?	–	5.6µM	–
Cc1cccc(OCCCCn2c(C3CC(=O)N(c4ccccc4Cl)C3)nc3ccccc32)c1 (configuration not stated)	–	·	–	–
O=C1NN=C(c2ccccc2)CC1c1ccc(Cl)cc1Cl (configuration not stated)	–	–	7.9µM	–
CCN(CC)S(=O)(=O)c1ccc(N/N=C(\C)c2ccc(OC)cc2O)nc1	–	–	2.5µM	?
COc1ccc(-c2cc(-c3nnc(COC(=O)c4ccncc4)o3)c3ccccc3n2)cc1OC	–	–	–	–
CC(=O)N1CC2(NC(=O)c3ccccc3N2)c2ccccc21 (configuration not stated)	–	–	–	–

High-throughput results as filed in PubChem BioAssay.
